# Where “and” joins values, the source holds several entries; their conditions need not be identical. Equal entries are not always repeated. The source holds several records for some structures; these can differ, active in one and inactive in another. Calls of active or inactive are those of the source. The calls were made as follows: active = hit-call score of the fitted dose curve at least 0.9, where 1 is the maximum; inactive = score below 0.9.
# How the values were obtained:
# [1] = biological target: Transcription factor E2F1 (Homo sapiens) (UniProt Q01094); assay: ATG_E2F_CIS: Attagene CIS-FACTORIAL HepG2 Assay for human E2F Transcription Factor 1 (AID 2282935); conditions: HepG2 Attagene cis-reporter, E2F reporter RNA transcripts; actives raise or lower the signal
# Chain of Transcription factor E2F1 (Homo sapiens) (Q01094 whole entry, looked up): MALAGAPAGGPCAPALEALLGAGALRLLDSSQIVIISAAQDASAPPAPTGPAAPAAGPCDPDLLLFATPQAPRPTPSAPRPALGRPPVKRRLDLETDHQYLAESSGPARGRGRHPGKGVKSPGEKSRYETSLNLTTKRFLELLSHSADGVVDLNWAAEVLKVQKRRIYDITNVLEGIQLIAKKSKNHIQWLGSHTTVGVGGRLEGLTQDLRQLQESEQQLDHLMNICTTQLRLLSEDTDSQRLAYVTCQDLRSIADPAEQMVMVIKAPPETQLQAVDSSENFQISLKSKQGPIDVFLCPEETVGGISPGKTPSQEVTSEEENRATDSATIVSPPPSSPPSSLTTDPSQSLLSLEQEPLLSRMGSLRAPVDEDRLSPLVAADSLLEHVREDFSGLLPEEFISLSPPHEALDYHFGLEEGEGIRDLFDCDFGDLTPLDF
# Procedure, shortened: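 Transient MRTU transfection of HepG2; 24 h compound exposure; RNA → oligo(dT) RT → PCR → FAM label → HpaI cut → CE fluorescence. Gain/loss of signal fit against DMSO.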
# [2] = ATG_E_Box_CIS: Attagene CIS-FACTORIAL HepG2 Assay for human Enhancer Box (E-box) (AID 2282936); conditions: HepG2 E-box cis-reporter transcription, actives raise or lower the signal
# Procedure, shortened: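 Transiently transfected HepG2, endogenous TF-driven reporters, 24 h dosing. Readout: RT-PCR plus capillary electrophoresis of fluorescent reporter fragments. Gain or loss of signal fitted bidirectionally against DMSO baseline.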
# [3] = ATG_M_61_CIS: Attagene CIS-FACTORIAL HepG2 Assay for M61 Transcription Factor (Internal Marker) (AID 2282937); conditions: HepG2 Attagene CIS-FACTORIAL M61 internal marker reporter; actives raise or lower the signal
# Procedure, shortened: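 Endogenous transcription factor activity in HepG2 is read through transiently transfected cis-element reporter units. After 24 h dosing, RNA undergoes reverse transcription, PCR and primer extension with 6-FAM before capillary electrophoresis; DMSO-referenced bidirectional fit.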
# [4] = ATG_EGR_CIS: Attagene CIS-FACTORIAL HepG2 Assay for human Early Growth Response 1 (EGR1) (AID 2282938); conditions: HepG2 Attagene CIS-FACTORIAL EGR reporter mRNA; actives raise or lower the signal
# Procedure, shortened: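 Activity is taken as induction or loss of reporter mRNA versus DMSO, fitted bidirectionally. Transcripts from cis-regulated reporter units in transiently transfected HepG2 were measured after 24 h by RT-PCR with capillary electrophoresis.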
# [5] = ATG_M_19_CIS: Attagene CIS-FACTORIAL HepG2 Assay for M19 Transcription Factor (Internal Marker) (AID 2282939); conditions: HepG2 Attagene CIS-FACTORIAL M19 internal marker reporter; actives raise or lower the signal
# Procedure, shortened: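 Readout: fluorescent reporter-transcript fragments by capillary electrophoresis after RT-PCR. Human HepG2 liver cells carried transfected MRTU constructs reporting endogenous transcription-factor activity; exposure 24 h. Gain or loss of signal fitted relative to DMSO.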
# [6] = ATG_ERE_CIS: Attagene CIS-FACTORIAL HepG2 Assay for Estrogen Response Element (ERE) (AID 2282940); conditions: HepG2 ERE cis-reporter, Attagene RNA transcript; actives raise or lower the signal
# Procedure, shortened: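 Readout: reporter mRNA induction by RT-PCR, FAM-labelled primer extension, HpaI digestion and capillary electrophoresis, 24 h after dosing transfected HepG2 cells. Endogenous transcription factors act on cis-element-regulated reporters. Gain or loss fitted against DMSO.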
# [7] = ATG_Ets_CIS: Attagene CIS-FACTORIAL HepG2 Assay for human Erythroblast Transformation Specific (ETS) (AID 2282941); conditions: HepG2 ETS cis-reporter transcription, actives raise or lower the signal
# Procedure, shortened: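 Cis-regulated reporter mRNA induction in HepG2 (transient transfection), 24 h exposure, RT-PCR plus capillary electrophoresis detection; DMSO serves as negative control and baseline.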
# [8] = biological target: Hepatocyte nuclear factor 3-beta (Homo sapiens) (UniProt Q9Y261); assay: ATG_FoxA2_CIS: Attagene CIS-FACTORIAL HepG2 Assay for human Forkhead box A2 (FOXA2) (AID 2282942); conditions: HepG2 cis-reporter transcription factor activity, 24 h; actives raise or lower the signal
# Chain of Hepatocyte nuclear factor 3-beta (Homo sapiens) (Q9Y261 whole entry, looked up): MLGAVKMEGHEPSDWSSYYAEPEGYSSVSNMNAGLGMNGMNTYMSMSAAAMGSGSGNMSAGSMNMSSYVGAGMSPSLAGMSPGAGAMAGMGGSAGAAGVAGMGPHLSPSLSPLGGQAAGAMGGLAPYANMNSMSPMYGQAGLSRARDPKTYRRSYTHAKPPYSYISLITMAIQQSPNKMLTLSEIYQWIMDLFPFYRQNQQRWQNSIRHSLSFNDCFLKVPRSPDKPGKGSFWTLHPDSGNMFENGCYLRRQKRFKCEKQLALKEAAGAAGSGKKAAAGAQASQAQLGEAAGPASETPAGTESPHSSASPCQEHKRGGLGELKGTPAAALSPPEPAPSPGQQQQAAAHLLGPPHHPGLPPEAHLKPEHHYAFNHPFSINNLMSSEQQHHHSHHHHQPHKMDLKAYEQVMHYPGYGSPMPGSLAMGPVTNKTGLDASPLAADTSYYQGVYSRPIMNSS
# Procedure, shortened: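 Reporter transcript induction is measured by fluorescence after capillary electrophoresis of RT-PCR products from HepG2 cells exposed 24 h. Cis-regulated reporter units report endogenous factor activity; curves fitted both directions against DMSO.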
# [9] = ATG_FoxO_CIS: Attagene CIS-FACTORIAL HepG2 Assay for human Forkhead box O (FoxO) (AID 2282943); conditions: HepG2 Attagene cis-reporter, FoxO element, mRNA; actives raise or lower the signal
# Procedure, shortened: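 Transfected HepG2 reporter cells exposed to test chemical for 24 h; reporter RNA measured by reverse transcription, PCR and fluorescent capillary electrophoresis; curves fitted for increases and decreases against DMSO.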
# [10] = ATG_GATA_CIS: Attagene CIS-FACTORIAL HepG2 Assay for human GATA Binding Protein (AID 2282944); conditions: HepG2 GATA cis-element reporter, Attagene multiplex mRNA; actives raise or lower the signal
# Procedure, shortened: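 Read-out: fluorescent reporter mRNA fragments resolved by capillary electrophoresis after RT-PCR. Human liver HepG2 cells carried transiently transfected cis-regulated reporter constructs; chemicals incubated 24 h; gain or loss of signal fitted relative to DMSO.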
SMILES,AC50 [1],outcome [1],AC50 [2],outcome [2],AC50 [3],outcome [3],AC50 [4],outcome [4],AC50 [5],outcome [5],outcome [6],outcome [7],outcome [8],outcome [9],AC50 [10],outcome [10],AC50 [6],AC50 [7],AC50 [8],AC50 [9]
CCC(=C(c1ccc(O)cc1)c1ccc(OCCN(C)C)cc1)c1ccccc1,10.8 µM (active),inactive,9.17 µM (active) and 7.1 µM (active) and 3.43 µM (active),inactive,11.7 µM (active),inactive,9.87 µM (active) and 10.8 µM (active),inactive,10.7 µM (active),inactive,inactive,inactive,inactive,inactive,10.5 µM (active),inactive,,,,
OCCC(F)(F)C(F)(F)C(F)(F)C(F)(F)C(F)(F)C(F)(F)F,136 µM (active),inactive,,inactive,,inactive,,inactive,,inactive,,inactive,inactive,inactive,125 µM (active),inactive,33.9 µM (active) and 9.4 µM (active),,,
CC[C@H](c1ccc(O)cc1)[C@@H](CC)c1ccc(O)cc1,,inactive,,inactive,,inactive,11.1 µM (active),inactive,,inactive,,inactive,inactive,inactive,,inactive,1.02 nM (active) and 3.79 nM (active) and 1.01 nM (active),,,
O=C1OC2(c3ccccc31)c1cc(Br)c(O)c(Br)c1Oc1c2cc(Br)c(O)c1Br,,inactive,62.7 µM (active),inactive,,inactive,62.3 µM (active),inactive,,inactive,inactive,inactive,inactive,inactive,,inactive,,,,
CCc1ccc(CCOc2ccc(CC3SC(=O)NC3=O)cc2)nc1 (stereo not given),,inactive,,inactive,,inactive,,inactive,,inactive,,inactive,inactive,inactive,,inactive,19.8 µM (active) and 41.4 µM (active),,,
OCCC(F)(F)C(F)(F)C(F)(F)C(F)(F)C(F)(F)C(F)(F)C(F)(F)C(F)(F)F,,inactive,261 µM (active),inactive,,inactive,26.5 µM (active) and 150 µM (active),,,inactive,,,,inactive,,inactive,9.11 µM (active) and 8.41 µM (active),50.7 µM (active) and 150 µM (active),51.9 µM (active) and 235 µM (active),
Cc1oc(-c2ccccc2)nc1CCOc1ccc(C[C@H](Nc2ccccc2C(=O)c2ccccc2)C(=O)O)cc1,,inactive,,inactive,,inactive,17.1 µM (active),,,inactive,,inactive,inactive,inactive,,inactive,0.523 nM (active),,,
CCCCCCCCCCCCCC[N+](C)(C)C,,inactive,,inactive,,inactive,11.1 µM (active),inactive,,inactive,inactive,inactive,inactive,inactive,,inactive,,,,
COCC(C)O (stereo not given),,inactive,,inactive,,inactive,,inactive,,inactive,inactive,inactive,inactive,inactive,,inactive,,,,
COC(=O)CCCCC(=O)OC,,inactive,,inactive,,inactive,,inactive,,inactive,inactive,inactive,inactive,inactive,,inactive,,,,
N#C[C@@H]1CC(F)(F)CN1C(=O)CNC1CC2CCC(C1)N2c1ncccn1 (stereo not given in full),,inactive,,inactive,,inactive,,inactive,,inactive,inactive,inactive,inactive,inactive,,inactive,,,,
CN(C)C=O,,inactive,,inactive,,inactive,,inactive,,inactive,inactive,inactive,inactive,inactive,,inactive,,,,
OC1CCC(C2CCCCC2)CC1 (stereo not given),,inactive,,inactive,,inactive,,inactive,,inactive,,inactive,inactive,inactive,,inactive,27 µM (active) and 27.4 µM (active) and 27.5 µM (active),,,
NC(=O)N(O)[C@@H]1C=C[C@H](Oc2cccc(Oc3ccc(F)cc3)c2)C1,,inactive,,inactive,,inactive,33 µM (active),,,inactive,inactive,inactive,inactive,inactive,,inactive,,,,
CCCCCCCC(=O)O,,inactive,,inactive,,inactive,,inactive,,inactive,inactive,inactive,inactive,inactive,,inactive,,,,
NC(=O)N1C(=O)C(C(=O)c2cc(Cl)cs2)c2cc(F)c(Cl)cc21 (stereo not given),,inactive,,inactive,,inactive,,inactive,,inactive,inactive,inactive,inactive,inactive,,inactive,,,,
CC(=O)CC(C)(C)O,,inactive,,inactive,,inactive,,inactive,,inactive,inactive,inactive,inactive,inactive,,inactive,,,,
CC(O)C(=O)O (stereo not given),,inactive,,inactive,,inactive,,inactive,,inactive,inactive,inactive,inactive,inactive,,inactive,,,,

SMILES,AC50 [1],outcome [1],AC50 [2],outcome [2],AC50 [3],outcome [3],AC50 [4],outcome [4],AC50 [5],outcome [5],outcome [6],outcome [7],outcome [8],outcome [9],AC50 [10],outcome [10],AC50 [6],AC50 [7],AC50 [8],AC50 [9]
OC1CCCCC1,,inactive,,inactive,,inactive,,inactive,,inactive,inactive,inactive,inactive,inactive,,inactive,100000 nM (active),,,
Nc1cccc2c(N)cccc12,,inactive,,inactive,,inactive,,inactive,,inactive,inactive,inactive,inactive,inactive,,inactive,,,,
CC#C[C@]1(O)CC[C@H]2[C@@H]3CCC4=CC(=O)CCC4=C3[C@@H](c3ccc(N(C)C)cc3)C[C@@]21C,,inactive,,inactive,,inactive,9.86 µM (active) [middle of 4 runs],,,inactive,inactive,inactive,inactive,inactive,,inactive,,8.92 µM (active),58.4 µM (active),
c1ccc2cc3c(ccc4ccccc43)cc2c1,,inactive,1.59 µM (active) and 4.58 µM (active) and 2.65 µM (active),inactive,,inactive,2.26 µM (active),inactive,,inactive,,inactive,inactive,inactive,,inactive,2.82 µM (active) [middle of 4 runs],,,
ClC1=C(Cl)C(Cl)(Cl)C(Cl)=C1Cl,,inactive,6.36 µM (active),inactive,,inactive,17.8 µM (active) and 6.6 µM (active),,,inactive,inactive,,inactive,inactive,,inactive,,17.7 µM (active) and 16.2 µM (active),,16.1 µM (active)
CCCCCCC(=O)O,,inactive,,inactive,,inactive,,inactive,,inactive,inactive,inactive,inactive,inactive,,inactive,,,,
O=C(O)Cc1cc(I)c(Oc2cc(I)c(O)c(I)c2)c(I)c1,,inactive,113 µM (active),inactive,,inactive,22.5 µM (active) and 36.5 µM (active),,,inactive,inactive,inactive,inactive,inactive,115 µM (active),inactive,,38.1 µM (active),83.7 µM (active),46.7 µM (active)
CC[C@H](C)[C@@H](C(=O)O)n1sc2ccccc2c1=O,,inactive,,inactive,,inactive,,inactive,,inactive,inactive,inactive,inactive,inactive,,inactive,,,,
CN1CCC[C@H]1c1cccnc1,,inactive,,inactive,,inactive,,inactive,,inactive,inactive,inactive,inactive,inactive,,inactive,49400 nM (active),,,
NCC(F)(F)C(F)(F)C(F)(F)C(F)(F)C(F)(F)C(F)(F)C(F)(F)F,,inactive,,inactive,,inactive,,inactive,,inactive,inactive,inactive,inactive,inactive,,inactive,,,,
CC1=C(/C=C/C(C)=C/C=C/C(C)=C/C(=O)O)C(C)(C)CCC1,,inactive,,inactive,,inactive,21.5 µM (active),inactive,,inactive,inactive,inactive,inactive,inactive,,inactive,112 nM (active),,,44.4 µM (active)
O=[N+]([O-])c1ccc(O)cc1,,inactive,,inactive,,inactive,,inactive,,inactive,inactive,inactive,inactive,inactive,,inactive,,,,
COCC(C)OCC(C)O (stereo not given),,inactive,,inactive,,inactive,,inactive,,inactive,inactive,inactive,inactive,inactive,,inactive,,,,
O=C(O)c1ccccc1C(c1ccc(O)cc1)c1ccc(O)cc1,,inactive,,inactive,,inactive,,inactive,,inactive,,inactive,inactive,inactive,,inactive,62.7 µM (active) [middle of 4 runs],,,
Cc1cc(C)c(O)c(C)c1,,inactive,,inactive,,inactive,,inactive,,inactive,inactive,inactive,inactive,inactive,,inactive,,,,
CCOC(=O)CC(O)(CC(=O)OCC)C(=O)OCC,,inactive,,inactive,,inactive,,inactive,,inactive,inactive,inactive,inactive,inactive,,inactive,,,,
CCCOC(=O)c1ccc(O)cc1,,inactive,,inactive,,inactive,157 µM (active),inactive,,inactive,,inactive,inactive,inactive,,inactive,6.06 µM (active) and 16 µM (active),,,

# From PubChem BioAssay (EPA / NIEHS)
